{
  "source": "PubChem BioAssay AID449762",
  "about": "(Southern Research Specialized Biocontainment Screening …, 2010)",
  "note": "Among all 330,000 compounds or so, about 1,900 (0.58%) were called active. About 4% were inconclusive and are not listed. Not all results are given here. Measured potencies and affinities stand elsewhere. Values without a mark were called inactive. Cut-off read from the data, not from the text of the source: inconclusive = inhibition above about 70% without an active follow-up result; inactive = below that.",
  "data": [
    {"experiment": "M. tuberculosis growth inhibition, HTS (AID 449762);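 note: bacterial growth assessed after seven days of incubation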", "settings": "M. tuberculosis H37Rv growth inhibition, 7H9 media; at 25 µM; stronger effect = higher value", "units": {"inhibition": "%"}, "values": [
      {"smiles": "Cc1ccc(S(=O)(=O)NC(=O)Nc2ccc(C)cc2C)cc1", "inhibition": -6.63},
      {"smiles": "Cn1c(=O)c2c(ncn2CC(=O)Nc2ccc(N3CCOCC3)cc2)n(C)c1=O", "inhibition": -5.62},
      {"smiles": "O=C(O)CN=CC1=C(O)CC(c2ccccc2)CC1=O", "note": "(centres undefined)", "inhibition": 4.73},
      {"smiles": "N/C(Cc1ccc(Cl)cc1)=N\\OC(=O)c1ccc2ccccc2c1", "inhibition": 0.18},
      {"smiles": "N/C(Cc1ccc([N+](=O)[O-])cc1)=N\\OC(=O)c1ccc([N+](=O)[O-])cc1", "inhibition": 44.8},
      {"smiles": "CCCCn1c(N)c(N(CCOC)C(=O)c2cccc(S(=O)(=O)N3CCCCCC3)c2)c(=O)[nH]c1=O", "inhibition": -2.07},
      {"smiles": "CC(=O)Oc1cccc(N2C(=O)c3ccccc3C2=O)c1", "inhibition": -13.4},
      {"smiles": "CC(=O)Oc1ccc(C#C/C=C2\\c3ccccc3C(=O)N2c2ccccc2)cc1", "inhibition": 22.6},
      {"smiles": "Cc1nc2c(cc1NC(=O)C(C)(C)C)nc(C)n2Cc1ccccc1", "inhibition": -8.25},
      {"smiles": "O=c1cc(-c2ccccc2Cl)oc2cccc(O)c12", "inhibition": 1.24},
      {"smiles": "Nc1ccc2oc(-c3ccccc3Cl)cc(=O)c2c1O", "inhibition": -3.11},
      {"smiles": "COc1ccccc1N(CC(=O)NCCSC(C)(C)C)S(C)(=O)=O", "inhibition": 2.68},
      {"smiles": "CN1CCN(CC(=O)Nc2c(C(=O)c3ccccc3)oc3ccccc23)CC1", "inhibition": 3.75},
      {"smiles": "COc1ccc2oc(C(=O)c3ccccc3)c(NC(=O)CN3CCN(C)CC3)c2c1", "inhibition": 15.4},
      {"smiles": "COC(C[C@@H]1O[C@H]1C(=O)COCc1ccccc1)OC", "inhibition": -5.79},
      {"smiles": "O=C(Cn1ccc([N+](=O)[O-])n1)NCc1cccnc1", "inhibition": 4.03},
      {"smiles": "CCCCSC1(SCCCC)N=C(N)C2(C#N)C(c3ccccc3)NC(C)=CC12C#N", "note": "(centres undefined)", "inhibition": -0.17},
      {"smiles": "CCC(=O)Nc1cccc2ccccc12", "inhibition": -0.62},
      {"smiles": "CCCC(=O)Nc1ccccc1NC(=O)CCC", "inhibition": 0.31},
      {"smiles": "COc1ccc(C(=O)N(c2ccc(OC)cc2)S(=O)(=O)c2cccs2)cc1", "inhibition": 4.22},
      {"smiles": "NC(=O)CSc1nc2cc(Cl)ccc2c(=O)n1C1CCCCC1", "inhibition": -1.2},
      {"smiles": "COc1ccc(-c2cc3c(=O)n(CC(=O)NCc4ccccc4OC)ncn3n2)cc1", "inhibition": -8.29},
      {"smiles": "C/C(=N/NC(=O)c1cccs1)c1ccc(N2CCOCC2)cc1", "inhibition": -6.32},
      {"smiles": "CC1(c2cccc([N+](=O)[O-])c2)CC(C)(C)N(C(=O)c2ccccc2)c2ccccc21", "note": "(centres undefined)", "inhibition": 1.14},
      {"smiles": "CC(=O)N1c2ccccc2C(C)(c2ccccc2)CC1(C)C", "note": "(centres undefined)", "inhibition": -5.59},
      {"smiles": "Cc1cc(C)c(S(=O)(=O)c2ccccc2C)c(SCC(C)C)n1", "inhibition": 11},
      {"smiles": "Cc1ccc(/C=N/n2cnc3sc(-c4ccccc4)cc3c2=O)o1", "inhibition": 44.5},
      {"smiles": "Cc1sc2ncn(/N=C/c3ccco3)c(=O)c2c1C", "inhibition": -10.2},
      {"smiles": "CCCCn1nnnc1SCC(=O)Nc1cccc(C)c1", "inhibition": 7.62},
      {"smiles": "COc1ccc(CCN(C)C(=O)c2ccc(COc3ccccc3)o2)cc1OC", "inhibition": 2.55},
      {"smiles": "CC(O)(CS(=O)(=O)Cc1ccccc1)c1ccccc1Cl", "note": "(centres undefined)", "inhibition": -7.18},
      {"smiles": "Cn1cnnc1SCC(=O)Nc1nc(-c2ccc(F)cc2)cs1", "inhibition": -5.61},
      {"smiles": "CCCn1c(N2CCN(CC(=O)Nc3ccc4c(c3)OCCO4)CC2)nc2ccccc21", "inhibition": -1.09},
      {"smiles": "O=C(Nc1cc(N2CCOCC2)ncn1)NC1(C(F)(F)F)Oc2ccccc2O1", "inhibition": -1.34},
      {"smiles": "O=C(NCCN1CCOCC1)NC1(C(F)(F)F)Oc2ccc(Cl)cc2O1", "note": "(centres undefined)", "inhibition": 66.9},
      {"smiles": "CCOC(=O)c1[nH]c2ccc(OCC)cc2c1NC(=O)CN1CCN(c2ccccc2)CC1", "inhibition": -2.46},
      {"smiles": "CCOC(=O)c1[nH]c2ccc(F)cc2c1NC(=O)CN1CCc2cc(OC)c(OC)cc2C1", "inhibition": 11.2},
      {"smiles": "CNC(=S)N(C)CCc1cc2c(c(OC)c1C=C1C(=O)NC(=O)NC1=O)OCO2", "inhibition": -4.55},
      {"smiles": "Cc1cc(C(=O)N[C@@H](c2ccccc2)[C@]2(C)C[C@H]2[C@@H](C)C(=O)Nc2ccc3ccccc3c2)no1", "inhibition": 49.4},
      {"smiles": "C[C@@H](C(=O)Nc1ccc2ccccc2c1)[C@@H]1C[C@@]1(C)[C@@H](NC(=O)c1ccccc1)c1ccccc1", "inhibition": 27.7},
      {"smiles": "Cc1ccc(/C=C/C(=O)N2CCN(S(=O)(=O)c3cccs3)CC2)o1", "inhibition": -4.62},
      {"smiles": "Cc1ccc(S(=O)(=O)N2CCN(Cc3nc4sc5c(c4c(=O)[nH]3)CCCC5)CC2)cc1", "inhibition": 1.29},
      {"smiles": "Cc1ccc(S(=O)(=O)Oc2ccc(/C=N/NC(=O)c3c(Cl)cnn3C)cc2)cc1", "inhibition": 25.4},
      {"smiles": "CC(C)c1ccc(/C=N/NC(=O)c2c(Cl)cnn2C)cc1", "inhibition": -0.44},
      {"smiles": "Fc1ccc(CN2CCN(c3ccc(Cl)cc3)CC2)cc1", "inhibition": 9.18},
      {"smiles": "CCn1c(N)c(C(=O)NCc2cccnc2)sc1=S", "inhibition": -1.76},
      {"smiles": "S=c1[nH]nc(C2CCCCC2)n1/N=C/c1ccccc1", "inhibition": 9.46},
      {"smiles": "S=c1[nH]nc(C2CCCCC2)n1/N=C/C(Cl)=C\\c1ccccc1", "inhibition": -11},
      {"smiles": "Cc1cc(-c2n[nH]c(=S)n2/N=C/C(Cl)=C/c2ccccc2)n[nH]1", "inhibition": 1.35},
      {"smiles": "CC(/C=N/n1c(-c2cc(C)[nH]n2)n[nH]c1=S)=C\\c1ccccc1", "inhibition": -2.29},
      {"smiles": "Fc1cccc2sc(Nc3nc4cc5c(cc4s3)OCCO5)nc12", "inhibition": 45.4},
      {"smiles": "Cc1c(Cl)cccc1NC(=S)N(CCN(C)C)C(C)c1ccccn1", "note": "(centres undefined)", "inhibition": 0.24},
      {"smiles": "CCO[C@@H]1OC(C(=O)Nc2ccccc2)=C[C@H](c2ccc3c(c2)OCO3)[C@H]1CCCO", "inhibition": 13.4},
      {"smiles": "COc1cc(NC(=O)COC(=O)c2cc(S(=O)(=O)N3CCCCC3)ccc2Cl)c(C)cc1[N+](=O)[O-]", "inhibition": -2.58},
      {"smiles": "CCN1C(=O)[C@H]2[C@@H](c3ccc(-c4ccc(C(C)=O)cc4)cc3)N3CCC[C@@]3(C(=O)OC)[C@H]2C1=O", "inhibition": 21.2},
      {"smiles": "COc1ccc(C2c3[nH]c4ccccc4c3C[C@H]3C(=O)N(C4CCN(Cc5ccccc5)CC4)CC(=O)N23)c(OC)c1", "note": "(some centres undefined)", "inhibition": 30.2},
      {"smiles": "CCOc1ccc(C2c3[nH]c4ccccc4c3C[C@H]3C(=O)N(C4CC4)CC(=O)N23)cc1OC", "note": "(some centres undefined)", "inhibition": 4.59},
      {"smiles": "COc1ccc(-c2nc3c(s2)CN(S(C)(=O)=O)CC3)cc1OC", "inhibition": -6.59},
      {"smiles": "Cc1nn(-c2ccccc2)c(Cl)c1C(=O)N(C)CC(=O)Nc1cccc(F)c1", "inhibition": 0.93},
      {"smiles": "CCCn1c(-c2cc(OC)c(OC)c(OC)c2)nc2c1c(=O)[nH]c(=O)n2Cc1ccccc1", "inhibition": -2.63},
      {"smiles": "Cc1nn(-c2ccccc2)cc1C(c1c(N)[nH]c(=S)[nH]c1=O)c1c(N)[nH]c(=S)[nH]c1=O", "inhibition": 4.9},
      {"smiles": "COc1ccc(NS(=O)(=O)c2ccc3nc(COc4ccc(C#N)cc4)[nH]c3c2)cc1", "inhibition": 4.82},
      {"smiles": "COc1ccc(NS(=O)(=O)c2ccc3nc(COc4ccc5ccccc5c4)[nH]c3c2)cc1", "inhibition": 0.01},
      {"smiles": "CCOc1ccc(N2C(=O)C3CC(C)=C(C)CC3C2=O)c([N+](=O)[O-])c1", "note": "(centres undefined)", "inhibition": -11.3},
      {"smiles": "CCCCCn1c(SC(C)C(C)=O)nc2c1c(=O)[nH]c(=O)n2C", "note": "(centres undefined)", "inhibition": -12.7},
      {"smiles": "Cc1cc(Cl)c(OCCCN(C)C)c(Br)c1", "inhibition": 2.02},
      {"smiles": "COc1cc2[nH]c3c(Cl)ncnc3c2cc1OC", "inhibition": -3.36},
      {"smiles": "COc1ccc2c([N+](=O)[O-])c(Cl)[nH]c2c1", "inhibition": -1.29},
      {"smiles": "CCOC(=O)C1=C(C)OC(N)=C(C#N)C1c1c(C)nn(-c2ccccc2)c1Cl", "note": "(centres undefined)", "inhibition": -3.55},
      {"smiles": "Cc1ccc2c(c1)nnn2C1CCN(CC(=O)Nc2ccc(F)cc2)CC1", "inhibition": -1.73},
      {"smiles": "Cc1ccc2c(c1)nnn2C1CCN(CC(=O)c2ccc(Cl)cc2)CC1", "inhibition": 2.57},
      {"smiles": "CCSC(=Nc1ccccc1)C1=C(O)COC1=O", "inhibition": 3.26},
      {"smiles": "NCC(c1ccc(Cl)cc1Cl)c1c[nH]c2ccccc12", "note": "(centres undefined)", "inhibition": 34.8},
      {"smiles": "OC(CNCCc1c[nH]c2ccccc12)c1ccccc1", "note": "(centres undefined)", "inhibition": -1.92},
      {"smiles": "COC(=O)c1sc(N)c(C(=O)OC)c1COC(=O)C1CC(=O)N(Cc2ccco2)C1", "note": "(centres undefined)", "inhibition": -7.71},
      {"smiles": "CCOc1ccc(CCNS(=O)(=O)c2ccc3c(c2)NC(=O)CO3)cc1OCC", "inhibition": -0.19},
      {"smiles": "CCOc1ccc(NCc2nc3ccccc3n2CCOc2ccccc2)cc1", "inhibition": 33.8},
      {"smiles": "c1ccc(NCc2nc3ccccc3n2CCOc2ccccc2)cc1", "inhibition": 5.47},
      {"smiles": "CCNc1nc(NCC)nc(N/N=C/c2ccccc2)n1", "inhibition": -2.44},
      {"smiles": "O=[N+]([O-])c1ccc(/C=N/Nc2nc(N3CCCCCC3)nc(N3CCCCCC3)n2)o1", "inhibition": -9.1},
      {"smiles": "CC(C)NS(=O)(=O)c1ccc(CCC(=O)N2CCC(C(N)=O)CC2)cc1", "inhibition": -7.28},
      {"smiles": "Cc1ccccc1C(=O)Oc1cc(N)n(S(C)(=O)=O)n1", "inhibition": -5.9},
      {"smiles": "NCCCn1c(C(=O)c2ccc(Cl)cc2)c2ccc(C(F)(F)F)cc2[n+]1[O-]", "inhibition": 1.61},
      {"smiles": "NC(=O)CCCn1c(C(=O)c2ccc(Cl)cc2)c2ccc([N+](=O)[O-])cc2[n+]1[O-]", "inhibition": -3.8},
      {"smiles": "COc1ccc(CCN2CC(C(=O)NCc3ccco3)CC2=O)cc1OC", "note": "(centres undefined)", "inhibition": -1.89},
      {"smiles": "CCN1CCN(c2ccc(S(=O)(=O)N3CCOCC3)cc2NC(=O)COc2ccc(F)cc2Cl)CC1", "inhibition": 2.58},
      {"smiles": "C[C@H](NC(N)=O)C(=O)Nc1ccc(OCc2ccccc2)cc1", "inhibition": 2.2},
      {"smiles": "C/C(=N\\NC(=O)c1ccccc1F)c1ccc2c(c1)Nc1ccccc1S2", "inhibition": -0.8},
      {"smiles": "C/C(=N\\NC(=O)c1ccc(C)cc1C)c1ccc2c(c1)Nc1ccccc1S2", "inhibition": 7.51}
    ]}
  ]
}
